Screens from PubChem.
The list is not random: actives were taken first. Their share in the collection is about 3%.
D3 ag = activates the human D3 dopamine receptor; actives 0.58% (n = 410,000); max activation, %; D3R DiscoveRx beta-arrestin cells, luminescence, 90 min; in the data active = max activation above about 30%; also: 0% is about no effect
Target sequence (P35462 whole entry, looked up): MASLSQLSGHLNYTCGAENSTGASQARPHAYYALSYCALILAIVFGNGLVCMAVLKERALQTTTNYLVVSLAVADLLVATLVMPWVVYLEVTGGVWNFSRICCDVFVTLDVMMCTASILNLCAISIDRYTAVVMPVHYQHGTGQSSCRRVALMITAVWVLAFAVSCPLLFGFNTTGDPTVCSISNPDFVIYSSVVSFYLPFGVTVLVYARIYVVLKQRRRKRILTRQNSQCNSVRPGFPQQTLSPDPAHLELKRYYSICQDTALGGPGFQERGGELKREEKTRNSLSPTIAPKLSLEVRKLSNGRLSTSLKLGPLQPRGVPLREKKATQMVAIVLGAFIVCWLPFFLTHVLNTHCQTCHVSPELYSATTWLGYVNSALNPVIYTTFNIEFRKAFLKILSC
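Agonist-mode cell screen: cells plated at 1500/well and incubated overnight at 37 °C, then exposed to library compounds for 90 min at 37 °C. Detection reagent was added for 30–60 min at room temperature, and luminescence was read.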
Nrf2 activator = Nrf2 pathway activation | AREc32 ARE-luciferase reporter (MCF7-derived line), luminescence, 24 h | actives 0.31% (n = 410,000) | Potency, µM (top dose mostly 46.1 µM), inactives show top-dose activation, usual class: activators; also: potency is read from the fitted curve at half-maximal effect; % of control where 0% means no effect; nearly all actives have a fitted effect of over 65% in size
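Each well held 1000 AREc32 cells, which were incubated with compound for 24 hr at 37 deg C after overnight attachment, and ARE reporter activity was quantified by firefly luciferase luminescence.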
D3 antag = antagonists of human D3 dopamine receptor. P35462. D3R cells, DiscoveRx beta-arrestin luminescence, antagonist mode; active compounds read low. max response, negative = inhibition, %. actives 2.5% (n = 360,000). AID 652054; in the data active = max response below about -50%; inconclusive = no clear call, values can overlap the other calls; also: % is scaled to controls: 0 for no effect and ±100 for the full control effect
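Cells plated overnight at 1500 cells/well, then exposed to library compounds with dopamine controls for 90 minutes at 37 degrees C. DiscoveRx reagent added for 30–60 minutes at room temperature; luminescence read, quantitative HTS format.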
GRP78 ERSR act = ER stress response induction in glioma; U87-MG GRP78 promoter luciferase reporter, 16 h; actives 0.02% (n = 420,000); Potency, µM, for the others: at the highest dose activation, hits mostly activators; also: potency is read from the fitted curve at half-maximal effect; series mostly up to about 76 µM; % of control where 0% means no effect; nearly all actives have a fitted effect of over 35% in size
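Stably transfected U87-MG glioma cells carrying a GRP78-based luciferase sensor; 16 h compound incubation. Luminescence end-point read 10 min after Bright-Glo addition at room temperature.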
An asterisk follows results filed as active; [ ] = dose if it differs, or a comment. Unless noted, calls follow the shape of the dose curve; as a rule, active = well fitted curve in the direction sought with a large enough effect; inconclusive = small, poorly fitted or top-dose-only effect, or another doubt; inactive = no such curve, though single readings can be large; an effect the other way counts as inactive or inconclusive.

`Cc1[nH]n(-c2ccccc2)c(=O)c1C(c1cccc([N+](=O)[O-])c1O)c1c(C)[nH]n(-c2ccccc2)c1=O` gave D3 ag -10.9, Nrf2 activator 5.1%, D3 antag -70.2* and GRP78 ERSR act -3.1%.
Screening Cc1cccc(N2CCN(CC(O)COc3ccc(Cl)cc3)CC2)c1 (centres undefined) returned D3 ag 2.5, Nrf2 activator -0.6%, D3 antag -80.2* and GRP78 ERSR act 0.7%.
Cc1ccc(S(=O)(=O)/N=C2/NC(=O)/C(=C\c3cc(Br)cc(Br)c3O)S2)cc1 was read as D3 ag -6.2, Nrf2 activator 11.8%, D3 antag -52.6* and GRP78 ERSR act 4.7%.
Cc1cccc(NC(=S)NCc2ccco2)n1 was read as D3 ag 6.4, Nrf2 activator 12.6µM*, D3 antag 18.3 and GRP78 ERSR act -1.4%.
For COc1ccccc1C1CN(Cc2cccc(OCCO)c2)Cc2ccccc2O1 (centres undefined) the results were GRP78 ERSR act -2.3%.
c1ccc(-c2nc(NCc3ccco3)c3ccccc3n2)nc1 was read as D3 ag -16.4, Nrf2 activator 8.3%, D3 antag -56.4* and GRP78 ERSR act -7.8%.
CCN(CC)C(C(=O)Nc1ccc(C(C)C)cc1)c1ccc2c(c1)OCO2 (centres undefined) was read as D3 ag 0.6, Nrf2 activator -0.1%, D3 antag -54.1* and GRP78 ERSR act -3.2%.
N#CC(C#N)=C(N)/C(C#N)=C/c1ccc2[nH]ccc2c1 was read as GRP78 ERSR act -2.0%.
Screening O=C(NC(NC(=S)Nc1ccccc1Cl)C(Cl)(Cl)Cl)c1cccc(Cl)c1 (centres undefined) returned D3 ag -4.1, Nrf2 activator 13.5%, D3 antag inconclusive and GRP78 ERSR act -1.1%.
Screening COc1ccc(CC(C)N2CCN(c3ccccc3OC)CC2)cc1OC (centres undefined) returned D3 ag -37.1, Nrf2 activator 0.0%, D3 antag -92.8* and GRP78 ERSR act -4.9%.
Screening CC(C)(C)c1ccc(OCCn2c(CCNC(=O)C3CCCCC3)nc3ccccc32)cc1 returned GRP78 ERSR act -8.6%.
`Cc1c(C(=O)NCC2(N3CCOCC3)CCCCCC2)cnn1-c1nccc(-c2ccccc2F)n1` gave GRP78 ERSR act -0.6%.
`CCCC1CCC(C(=O)Nn2c(C)nc3ccccc3c2=O)CC1` (centres undefined) gave D3 ag -1.7, Nrf2 activator -0.3%, D3 antag 9.4 and GRP78 ERSR act -7.2%.
`COc1cc(NC(=O)c2cc([N+](=O)[O-])ccc2NC(=O)CNC2CCCCC2)cc(OC)c1` gave D3 ag -9.0, Nrf2 activator 4.7%, D3 antag 6.2 and GRP78 ERSR act -5.3%.
Screening CCC1(C2CCN(Cc3cc4ccccc4o3)CC2)NC(=O)N(CC2COc3ccccc3O2)C1=O (centres undefined) returned GRP78 ERSR act -2.5%.
COc1ccccc1-c1ccnc(-n2ncc(C(=O)NCc3ccncc3)c2C)n1 was read as GRP78 ERSR act -3.0%.
For COc1ccccc1N1CCN(CCC(=O)Nc2cccc(F)c2)CC1 the results were D3 ag -23.8, Nrf2 activator 3.3%, D3 antag -110.9* and GRP78 ERSR act -1.9%.
For CO[C@H]1C[C@H](O[C@H]2[C@H](C)[C@@H](O[C@@H]3O[C@H](C)C[C@H](N(C)C)[C@H]3OC(C)=O)[C@@H](C)C[C@]3(CO3)C(=O)[C@H](C)[C@@H](OC(C)=O)[C@@H](C)[C@@H](C)OC(=O)[C@@H]2C)O[C@@H](C)[C@@H]1OC(C)=O the results were D3 ag 6.5.
CC(c1ncncc1F)[C@](O)(Cn1cncn1)c1ccc(F)cc1F (some centres undefined) was read as GRP78 ERSR act -1.8%.
COC(=O)[C@@H](NC(=O)NC1CCN(Cc2ccccc2)CC1)C(C)C was read as D3 ag -17.8, Nrf2 activator -0.6%, D3 antag -52.8* and GRP78 ERSR act -4.0%.
For CCOc1ccccc1NC(=O)C(C)N(c1ccccc1)S(C)(=O)=O (centres undefined) the results were D3 ag 37.1*, Nrf2 activator -0.1% and GRP78 ERSR act -3.1%.
O=C1N(CN2CCC3(CC2)OCCO3)c2ccccc2C12OCCCO2 was read as D3 ag 13.5, Nrf2 activator 0.2%, D3 antag -12.6 and GRP78 ERSR act -4.9%.
O=C(O)CCCCCN1C(=O)/C(=C\c2ccc(-c3ccc(Cl)cc3)o2)SC1=S was read as D3 ag 3.6, Nrf2 activator 0.0%, D3 antag -9.9 and GRP78 ERSR act -0.7%.
Screening Oc1c(Cl)cc(Cl)cc1CNc1ccc(Br)cn1 returned D3 ag 4.8, Nrf2 activator 7.2%, D3 antag -54.6* and GRP78 ERSR act -4.7%.
`Cc1ccc(Cl)cc1N1CCN(C(=O)Cc2c(C(=O)O)[nH]c3ccc(Cl)cc23)CC1` gave D3 ag -15.7, Nrf2 activator -0.8%[9.22 µM], D3 antag -18.6 and GRP78 ERSR act 31.6µM*.
Screening C[C@H](CO)N1C[C@H](C)[C@@H](CN(C)C(=O)Nc2ccccc2)Oc2ccc(NC(=O)Nc3ccc4c(c3)OCO4)cc2C1=O returned D3 ag -6.3, Nrf2 activator 0.3%, D3 antag 2.6 and GRP78 ERSR act -3.3%.
Cc1cccnc1C(NC(=O)C1CCN(Cc2cn(C)c3ccccc23)CC1)c1ccc(Cl)cc1 (centres undefined) was read as D3 ag -22.7, Nrf2 activator -4.1%, D3 antag -65.2* and GRP78 ERSR act -7.8%.
For Cc1cccc(C(=O)NC2CC3CCC(C2)N3C)c1 (centres undefined) the results were D3 ag -1.4, Nrf2 activator 0.1%, D3 antag 4.7 and GRP78 ERSR act -2.7%.
For O=C1C[C@H]2C=CCc3cccc(c32)CN1Cc1cccc(F)c1 the results were GRP78 ERSR act 1.9%.
`C#CCOCCOCCOCCNc1nc(N2CCN(C(=O)[C@H]([C@@H](C)O)n3cc(CCCCN)nn3)CC2)nc(N2CCN(C(=O)[C@H](CCCCN)n3cc(CC(C)O)nn3)CC2)n1` (some centres undefined) gave D3 ag -11.0, Nrf2 activator -0.8%, D3 antag -52.4* and GRP78 ERSR act -4.6%.
COc1ccc(C(NC(=O)/C=C/c2ccco2)c2ccc(OC)c(OC)c2)cc1OC was read as D3 ag -5.4, Nrf2 activator 1.0%, D3 antag -55.6* and GRP78 ERSR act -4.5%.
`O=C(CN1C2CCCC1CC(NC(=O)c1ccco1)C2)Nc1ccccc1` (centres undefined) gave D3 ag -12.9, Nrf2 activator -0.2%, D3 antag -58.2* and GRP78 ERSR act 4.7%.
`C/C(=C\COc1c2ccoc2cc2oc(=O)ccc12)CCC(O)C(C)(C)O` (centres undefined) gave GRP78 ERSR act -0.2%.
`COc1ccc(NC(=O)NNC(=O)CCc2ccc(O)c(O)c2)cc1OC` gave D3 ag 51.1*, Nrf2 activator -0.6%, D3 antag -3.0 and GRP78 ERSR act -0.3%.
CCN(CC)S(=O)(=O)c1ccc(C)c(NC(=O)CNCc2ccccc2OC)c1 was read as D3 ag 32.8*, Nrf2 activator 9.1%, D3 antag -24.0 and GRP78 ERSR act 0.6%.
